The entries come from a sample that favours hits as a whole.
MBNL1 CUG block – inhibitors of human MBNL1 binding to CUG repeat RNA; AID 2675; Potency, µM (doses to about 57.5 µM), for the others: at the highest dose activity change, negative = inhibition, most hits filed as inhibitors; Q9NR56; TR-FRET MBNL1-His/biotin-(CUG)12 binding, 665/545 ratio; hit rate 0.036% among 280,000; active means well fitted inhibition curve with a large enough effect in the signal ratio, with a control signal flat, not every such curve was filed as active; inconclusive means small, poorly fitted or top-dose-only effect, or effect the other way, or a change in a side signal; inactive means no such curve, though single readings can be large or run the other way; the % refers to the signal ratio; further: potency means the concentration at half of the fitted maximal effect; on the % scale 0 is the no-effect control and ±100 the full control effect
Target sequence (Q9NR56 whole entry, looked up): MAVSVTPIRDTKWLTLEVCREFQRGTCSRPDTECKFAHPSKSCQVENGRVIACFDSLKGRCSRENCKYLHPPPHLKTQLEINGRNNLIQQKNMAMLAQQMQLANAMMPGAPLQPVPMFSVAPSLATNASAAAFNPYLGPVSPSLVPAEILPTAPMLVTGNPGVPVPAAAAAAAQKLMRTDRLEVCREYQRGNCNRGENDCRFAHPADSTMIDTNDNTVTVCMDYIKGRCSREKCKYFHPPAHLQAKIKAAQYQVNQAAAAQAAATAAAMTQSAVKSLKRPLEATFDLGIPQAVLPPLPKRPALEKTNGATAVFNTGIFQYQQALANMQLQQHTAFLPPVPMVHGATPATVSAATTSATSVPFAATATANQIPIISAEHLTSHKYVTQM
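Compounds (final 92 nM to 58 uM) are added to His-tagged MBNL1 and biotin-(CUG)12, then terbium anti-His antibody and streptavidin-XL665 (5 nM final). After 60 min at room temperature, the 665/545 nm ratio is read.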
Menin MLL FP TR – inhibitors of human menin-MLL interaction, mutant MLL peptide; O00255; Menin + Texas Red MLL mutant peptide, fluorescence polarization; Potency, µM (series often up to 61.6 µM), for the others: at the highest dose FP activity change, negative = inhibition, actives largely listed as inhibitors; hit rate 0.23% among 270,000; AID 1768; active means well fitted inhibition curve with a large enough effect in the polarisation, with a control signal flat, not every such curve was filed as active; inconclusive means small, poorly fitted or top-dose-only effect, or effect the other way, or a change in a side signal; inactive means no such curve, though single readings can be large or run the other way; the % refers to the polarisation; further: potency means the concentration at half of the fitted maximal effect; % of control where 0% means no effect
Menin MLL FP FL – inhibitors of human menin-MLL interaction, wild-type MLL peptide. Fluorescence polarization, fluorescein-MLL peptide displacement from menin. 290,000 tested, under 10 active. AID 1766. FP activity change, % at 61.4 µM; active means well fitted curve in the direction sought with a large enough effect in the polarisation, not every such curve was filed as active; inconclusive means small, poorly fitted or top-dose-only effect, or effect the other way, or a change in a side signal; inactive means no such curve, though single readings can be large or run the other way; the % refers to the polarisation; further: % of control where 0% means no effect
CXXC DNA block – MLL CXXC-DNA interaction inhibition | Q03164 | MLL-CXXC / FITC-HOXA9 DNA fluorescence polarization | Potency, µM (series often up to 115 µM), for the others: top-dose activity change, negative = inhibition, hits mostly inhibitors | hit rate 0.037% among 290,000 | AID 2662; active means well fitted inhibition curve with a large enough effect in the polarisation, with a control signal flat, not every such curve was filed as active; inconclusive means small, poorly fitted or top-dose-only effect, or effect the other way, or a change in a side signal; inactive means no such curve, though single readings can be large or run the other way; the % refers to the polarisation; further: potency means the concentration at half of the fitted maximal effect
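Steps: dispense CXXC domain solution (7 uM) → pin compounds or unlabeled HOX-A9 DNA control → 5 min ambient → add FLSN-HOX-A9 solution (50 nM) → spin → 30 min ambient → fluorescence polarization. Tris pH 7.5/NaCl/DTT/BSA buffer.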
MLL CXXC Fl – disrupts human MLL CXXC domain binding to DNA | shares compounds with CXXC DNA block | Potency, µM (highest dose often 345 µM), for the others: at the top dose activity change, negative = inhibition, hits mostly inhibitors | MLL CXXC-DNA binding, fluorescein FP | AID 624160 | hit rate 70% among 200; further: potency means the concentration at half of the fitted maximal effect; nearly all actives have a fitted effect of over 80% in size
MLL CXXC FP-TR – disrupts human MLL CXXC domain binding to DNA, Texas Red; MLL CXXC-DNA binding, Texas Red fluorescence polarization; shares compounds with CXXC DNA block; Potency, µM (doses to about 345 µM), for the others: at the highest dose activity change, negative = inhibition, most hits filed as inhibitors; hit rate 40% among 200; further: potency means the concentration at half of the fitted maximal effect; on the % scale 0 is the no-effect control and ±100 the full control effect; nearly all actives have a fitted effect of over 75% in size
MLL CXXC HTRF – inhibitors of human MLL CXXC domain-DNA interaction, HTRF format; shares compounds with CXXC DNA block; MLL CXXC-DNA binding, HTRF, biochemical; Potency, µM (highest dose often 172 µM), inactives show top-dose activity change, negative = inhibition, actives largely listed as inhibitors; hit rate 30% among 210; further: on the % scale 0 is the no-effect control and ±100 the full control effect; nearly all actives have a fitted effect of over 80% in size
MBNL1-CUG FRET – MBNL1-poly(CUG) RNA binding inhibition confirmed. Potency, µM (series often up to 57.6 µM), inactives show at the highest dose activity change, negative = inhibition, hits mostly inhibitors. AID 493199. hit rate 50% among 140. TR-FRET MBNL1-His / biotin-(CUG)12 binding, 60 min. shares compounds with MBNL1 CUG block
MBNL1-CUG Alpha – MBNL1-CUG RNA binding inhibition, AlphaScreen validation. shares compounds with MBNL1 CUG block. AlphaScreen MBNL1-His / biotin-(CUG)12 binding. Potency, µM (top dose mostly 57.7 µM), for inactives: at the top dose activity, negative = inhibition, actives largely listed as inhibitors. hit rate 30% among 140. AID 493205
MBNL1 HTRF CS – MBNL1-CUG RNA binding inhibitor counterscreen activity. His-Menin/biotin-MLL peptide TR-FRET counterscreen. hit rate 20% among 120. AID 651843. shares compounds with MBNL1 CUG block. Potency, µM (highest dose often 57.6 µM), for the others: top-dose activity, negative = inhibition, most hits filed as inhibitors
Starred values were filed as active, the others as inactive; ? = inconclusive; . = not tested or not shown; [ ] = remark or other dose. Unless noted, the call rests on the fitted dose curve; in most records, active means well fitted curve in the direction sought with a large enough effect; inconclusive means small, poorly fitted or top-dose-only effect, or another doubt; inactive means no such curve, though single readings can be large; an effect the other way counts as inactive or inconclusive.

SMILES	MBNL1 CUG block	Menin MLL FP TR	Menin MLL FP FL	CXXC DNA block	MLL CXXC Fl	MLL CXXC FP-TR	MLL CXXC HTRF	others
O=C1/C(=N\S(=O)(=O)c2cccs2)C([n+]2ccc(CCCc3ccccc3)cc2)=C([O-])c2ccccc21	?	.	-18.8	-28.6%	.	.	.
Nc1cc2c3c(cccc3c1)C(=O)N(CCN1CCCC1)C2=O	?	-17.3%	?	7.94µM*	142µM*	?	87.4%
O=C1c2c(O)ccc(O)c2C(=O)c2c(NCCNCCO)ccc(NCCNCCO)c21	?	?	?	?	6.79µM*	12.1µM*	7.35µM*	MBNL1-CUG FRET=1.58µM*;MBNL1-CUG Alpha=?;MBNL1 HTRF CS=-5.7%[19.2 µM]
O=C(O)c1ccc(S(=O)(=O)/N=C2\C=C(Nc3ccccc3F)C(=O)c3ccccc32)cc1	?	?	-19.8	?	113µM*	142µM*	-44.4%
CCC1OC2(C)OC(=N)C1(C#N)C(C#N)(C#N)C2c1ccccc1 (stereo not given)	26.3%	-7.1%	2.2	10.2%	.	.	.
O=C(CNCC1CCCCC1)Nc1ccc(N2CCCCC2)cc1	-1.0%	?	3.2	-3.1%	.	.	.
COC(=O)c1cc(=O)c(O)c2c(O)c(O)ccc2c1	.	?	0.4	.	.	.	.
CCOC(=O)/C(C#N)=C1\SS/C(=C(/C#N)C(=O)OCC)S1	64.2%	?	?	17.8µM*	25.2µM*	63.3µM*	4.85µM*
c1nc2nc(Nc3ccc(N4CCOCC4)cc3)nc(NC3CCCCC3)c2[nH]1	.	?	-0.3	.	.	.	.
CCC12OC(=N)C(C#N)(C1C)C(C#N)(C#N)C(c1ccccc1)O2 (stereo not given)	.	-6.0%	-3.3	20µM*	12.6µM*	22.5µM*	32.5%
COc1ccccc1NC(=O)Cn1nnc(-c2ccccc2NS(=O)(=O)c2ccccc2)n1	0.1%	?	0.0	10.8%	.	.	.
C=CCOc1ccc(C2OC34CCCCC3C(C#N)(C#N)C2(C#N)C(=N)O4)cc1 (stereo not given)	?	-19.0%	?	-15.4%	.	.	.
O[C@@H]1CO[C@H]2C1OC[C@@H]2O (stereo not given in full)	.	0.5%	-7.3	.	.	.	.
CC(=O)OCCn1c2nc(=O)[nH]c(=O)c-2nc2cc(C)c(C)cc21	?	-2.0%	?	?	1.79µM*	2.4%	13.6%
CC(C)(C)c1ccc(N2C[C@@H](COc3ccc(C(=O)O)cc3)CC2=O)cc1	.	20.3%	-0.4	.	.	.	.
O=C1/C(=N\S(=O)(=O)c2cccs2)C([n+]2cccc(Cc3ccccc3)c2)=C([O-])c2ccccc21	?	.	?	25.1µM*	142µM*	?	68.8%
C[C@@H]1O[C@@H](OC[C@H]2O[C@@H](Oc3c(-c4ccc(O)c(O)c4)oc4cc(O)cc(O)c4c3=O)[C@H](O)[C@@H](O)[C@@H]2O)[C@H](O)[C@H](O)[C@H]1O	?	-7.4%	1.7	-3.2%	.	.	.	MBNL1-CUG FRET=?;MBNL1-CUG Alpha=?;MBNL1 HTRF CS=16.6%
N#Cc1c(-c2ccccc2)nc(SCC(=O)N(c2ccccc2)c2ccccc2)[nH]c1=O	?	33.2%	13.5	-9.4%	.	.	.
CCCC(=O)OC[C@@H](OC(=O)CCC)[C@@H](OC(=O)CCC)[C@H](Cn1c2nc(=O)[nH]c(=O)c-2nc2cc(C)c(C)cc21)OC(=O)CCC	.	-21.0%	?	?	14.2µM*	?	22.6%
Cc1cc2nc3c(=O)[nH]c(=O)nc-3n(CC(O)C(O)C(O)CO)c2cc1C (stereo not given)	.	-2.4%	?	.	.	.	.
CCN(CC)CCN1C(=O)c2cccc3cc(N)cc(c23)C1=O	?	1.1%	?	35.5µM*	89.5µM*	?	97.4%
COC(=O)C1=C(C(=O)OC)[C@@H]2N(Cc3ccccc3)c3ccccc3[C@@]23C[C@@H](C(=O)OC)N(S(=O)(=O)c2ccc4c(c2)OCCN4C)C3=N1	.	-8.2%[11.7 µM]	-3.8[11.7 µM]	.	.	.	.
CCOc1ccc(C2OC34CCCCC3C(C#N)(C#N)C2(C#N)C(=N)O4)cc1OC (stereo not given)	?	.	?	25.1µM*	17.9µM*	35.6µM*	13.7%
N#CC(C#N)=C1C=C2C=C(N3CCCCCC3)CCC2CC1 (stereo not given)	?	?	?	?	0.448µM*	71.1µM*	217.1%
Cc1ccc(C2OC34CCCCCC3C(C#N)(C(=N)O4)C2(C#N)C#N)cc1 (stereo not given)	.	-9.2%	-4.0	7.94µM*	12.1%	?	34.3%
COc1cc(/C=N/NC(=O)c2cc(-c3cccn3C)n[nH]2)cc(OC)c1OC	11.3%	16.3%	5.7	-0.3%	.	.	.
CCCCOc1ccc(C2OC34CCCCC3C(C#N)(C#N)C2(C#N)C(=N)O4)cc1 (stereo not given)	?	.	?	8.8%	.	.	.
CC(=O)OCCCN1C(=O)c2cccc3cc(Br)cc(c23)C1=O	?	-21.6%	-1.3	-6.0%	.	.	.

Screening data as filed in PubChem.
